Compound activity (PubChem BioAssay)
TGFb SMAD3 inh: blocks TGF-b signaling; Potency, µM (titrated, usually from 46.1 µM), for the others: top-dose activity, negative = inhibition, most hits filed as inhibitors; HepG2 CAGA-GFP TGF-b/SMAD3 reporter, GFP fluorescence, 18 h; TGF-beta stimulated, 500 pg/mL final; 1.2% of 410,000 active; note: % is set by controls: 0 for no effect and ±100 for the full control effect; nearly all actives have a fitted effect of over 65% in size
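HEPG2 CAGA-GFP, 1000 cells/well; 2 h settle, 37 C; cpd via pin tool; TGF-b 500 pg/mL final; 18 h, 37 C; GFP imaging ex488/em500-530; %Activity normalised to -TGF-b and +DMSO controls; CRC fit, curve class.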
HepG2 viability: counter-screen for TGF-b inhibitors: cytotoxicity in HepG2 cells | HepG2 CAGA-GFP viability, ATP luminescence, 18 h | Potency, µM (doses to about 46.1 µM), without a hit: at the top dose activity change, negative = cytotoxicity, most hits filed as cytotoxic | 0.76% of 410,000 active
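HepG2 CAGA-GFP cells (1000/well, DMEM with 1% FBS) received compound, then TGF-beta at 500 pg/mL final, and were incubated 18 hours at 37 degrees C. Viability was read by CellTiter-Glo luminescence. Media-only wells were set as complete cell-killing and DMSO as no toxicity.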
RORgamma inh: blocks mouse ROR gamma transcriptional activity | P51450 | Drosophila S2 Gal4-RORgamma UAS-luciferase reporter, 20 h | Potency, µM (highest dose often 53.6 µM), for the others: at the top dose activity change, negative = inhibition, actives largely listed as inhibitors | 5.4% of 310,000 active | AID 2551; note: % is set by controls: 0 for no effect and ±100 for the full control effect; nearly all actives have a fitted effect of over 60% in size
Target sequence (P51450 whole entry, looked up, the tested form may be a part): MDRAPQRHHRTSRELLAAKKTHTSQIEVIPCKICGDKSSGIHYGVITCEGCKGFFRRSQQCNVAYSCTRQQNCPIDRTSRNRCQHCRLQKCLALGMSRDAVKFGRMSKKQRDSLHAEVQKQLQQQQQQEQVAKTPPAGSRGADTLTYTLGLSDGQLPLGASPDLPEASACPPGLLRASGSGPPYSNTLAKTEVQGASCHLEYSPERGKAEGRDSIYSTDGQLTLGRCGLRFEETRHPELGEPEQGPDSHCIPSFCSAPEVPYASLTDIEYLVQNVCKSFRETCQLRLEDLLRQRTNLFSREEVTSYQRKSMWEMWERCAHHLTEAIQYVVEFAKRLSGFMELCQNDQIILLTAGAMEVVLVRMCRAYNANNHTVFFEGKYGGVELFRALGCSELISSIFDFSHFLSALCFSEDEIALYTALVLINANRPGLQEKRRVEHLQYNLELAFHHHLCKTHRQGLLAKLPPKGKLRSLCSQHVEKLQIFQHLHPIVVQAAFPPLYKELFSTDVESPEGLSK
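A Gal4/UAS one-hybrid system in insect cells: metallothionein-promoter Gal4–ROR gamma fusion plus Photinus luciferase reporter. Copper sulfate 700 uM final, 20 hr ambient incubation, luminescent detection after 10 min with reagent.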
ATXN2 expr inh: reduces ATXN2 reporter expression in HEK-293 cells; AID 1745845; HEK-293 ATXN2-luciferase reporter, luminescence, 24 h; Potency, µM (series often up to 57 µM), without a hit: at the top dose activity change, negative = inhibition, most hits filed as inhibitors; 0.72% of 360,000 active; note: % is set by controls: 0 for no effect and ±100 for the full control effect; nearly all actives have a fitted effect of over 55% in size
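qHTS (up to 57 uM final) was run with 24 h compound exposure of reporter cells at 37 °C. Each well was multiplexed: SteadyGlo luminescence measured ATXN2-luciferase expression after a fluorogenic Gly-Phe-AFC viability readout (25 uM final).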
VP16 counter: counter-screen for ROR gamma inhibitors: Gal4-VP16 reporter; Potency, µM (series often up to 53.6 µM), for inactives: at the top dose activity, negative = inhibition, actives largely listed as inhibitors; Drosophila S2 Gal4-VP16 UAS-luciferase, luminescence, 20 h; 3.5% of 310,000 active;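 note: Gal4-VP16 expression switched on by copper sulfate through the metallothionein promoter; % is set by controls: 0 for no effect and ±100 for the full control effect; nearly all actives have a fitted effect of over 50% in size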
S2 tox: viability counter-screen for ATXN expression inhibitors. S2 cells (HEK-293 line with an ATXN2-luciferase reporter) viability, CellTiter-Fluor protease fluorescence, 24 h. Potency, µM (series often up to 56.7 µM), hits mostly cytotoxic. 0.49% of 400,000 active. AID 651635; note: nearly all actives have a fitted effect of over 40% in size
* hit, by the source's call; [ ] = dose if it differs, or a comment. Only some compounds are listed: those with a hit (about 6.3% of all), similar ones and a draw of the others. Calls come from the whole dose curve; as a rule, active = well fitted curve in the direction sought with a large enough effect; inconclusive = small, poorly fitted or top-dose-only effect, or another doubt; inactive = no such curve, though single readings can be large; an effect the other way counts as inactive or inconclusive. Potency is the fitted concentration of half-maximal effect.

For Cc1ccc(Cn2c(=N)n(CC(=O)c3ccccc3)c3ccccc32)cc1 the results were TGFb SMAD3 inh inconclusive, HepG2 viability -35%, RORgamma inh 13µM*, ATXN2 expr inh -7%, VP16 counter 14µM* and S2 tox inconclusive.
`CN=c1scc(-c2ccco2)n1/N=C/c1ccc(O)c(O)c1` gave TGFb SMAD3 inh -10%, HepG2 viability -23%, RORgamma inh 0.089µM*, ATXN2 expr inh 52%, VP16 counter 0.71µM* and S2 tox inactive.
`CCOc1ccc(S(=O)(=O)Nc2ccc(F)cc2)c(C)c1C` gave TGFb SMAD3 inh -8%, HepG2 viability -73%, RORgamma inh inconclusive, ATXN2 expr inh -20%, VP16 counter 18µM* and S2 tox inconclusive.
Screening CCc1cc(Br)ccc1NC(=S)NCCc1ccccc1 returned TGFb SMAD3 inh inconclusive, HepG2 viability -36%, RORgamma inh 5µM*, ATXN2 expr inh -27%, VP16 counter 6.3µM* and S2 tox inactive.
S=C(NCc1ccc(Cl)cc1)Nc1ccc(Cl)cc1Cl was read as TGFb SMAD3 inh -14%, HepG2 viability -3%, RORgamma inh 11µM*, ATXN2 expr inh -21%, VP16 counter 11µM* and S2 tox inactive.
`O=C(O)c1ccccc1C=NNc1ccccn1` gave TGFb SMAD3 inh -13%, HepG2 viability -7%, ATXN2 expr inh 5% and S2 tox inactive.
Screening COc1cc(OC)c2c(=O)c(-c3ccccc3)coc2c1 returned RORgamma inh 18% and VP16 counter -8%.
Screening O=C(Nc1ccc(N2CCN(C(=O)c3cccs3)CC2)cc1)c1ccco1 returned TGFb SMAD3 inh 2%, HepG2 viability -10%, RORgamma inh 7%, ATXN2 expr inh 12%, VP16 counter -5% and S2 tox inactive.
COc1cc(NC(=S)NC2CC2)c(OC)cc1Cl was read as TGFb SMAD3 inh 17%, HepG2 viability 10%, RORgamma inh 10µM*, VP16 counter inconclusive and S2 tox inactive.
Screening COCCNC(=O)C1(C)CCCN(CCC(=O)c2ccc(Br)cc2)C1 (configuration not stated) returned TGFb SMAD3 inh 16µM*, HepG2 viability 13µM*, ATXN2 expr inh -23% and S2 tox inconclusive.
Cn1cccc1/C=N/n1c(-c2ccc(C(C)(C)C)cc2)n[nH]c1=S was read as TGFb SMAD3 inh -24%, HepG2 viability -42%, RORgamma inh 2.2µM*, ATXN2 expr inh 2%, VP16 counter inconclusive and S2 tox inactive.
For CCN1c2ccccc2-c2nc(SCC(=O)NCc3ccc(C)cc3)ncc2S1(=O)=O the results were TGFb SMAD3 inh 10%, HepG2 viability -5%, ATXN2 expr inh 10% and S2 tox inactive.
C=CCSc1cc(C)nc2c(-c3ccccc3)c(C)nn12 was read as TGFb SMAD3 inh 0%, HepG2 viability -59%, RORgamma inh inconclusive, ATXN2 expr inh -7%, VP16 counter -11% and S2 tox inactive.
`O=[N+]([O-])c1ccc(/C=C/c2ccc3cccc([N+](=O)[O-])c3n2)cc1` gave TGFb SMAD3 inh 8%, HepG2 viability 5%, RORgamma inh inconclusive, ATXN2 expr inh -16%, VP16 counter -27% and S2 tox inconclusive.
COc1cccc2c1C(=O)C=C(C)C2=O was read as TGFb SMAD3 inh inconclusive, HepG2 viability -106%, RORgamma inh 11µM*, ATXN2 expr inh inconclusive and VP16 counter 7.1µM*.
For Nc1nc2c(c(=O)[nH]1)N=C(CNc1ccc(C(=O)NC(CCC(=O)O)C(=O)O)cc1)CN2 (configuration not stated) the results were RORgamma inh 2% and VP16 counter -1%.
Screening CCCCNC(=O)CCCn1c(=O)c2ccccc2n(Cc2ccc(Cl)cc2)c1=O returned TGFb SMAD3 inh -10%, HepG2 viability -11%, ATXN2 expr inh -2% and S2 tox inactive.
Screening Cc1ccc(-c2[nH]ncc2/C=N/n2c(COc3ccccc3)nc3ccccc3c2=O)cc1 returned TGFb SMAD3 inh 10µM*, HepG2 viability 14µM*, RORgamma inh inconclusive, ATXN2 expr inh inconclusive and VP16 counter inconclusive.
`O=C(Nc1ccc(-c2nc3ccccc3[nH]2)cc1)C1CCCN(Cc2ccn[nH]2)C1` (configuration not stated) gave TGFb SMAD3 inh 2%, HepG2 viability -2% and S2 tox inactive.
`Cc1ccc2nc(NCc3ccccc3)c3nncn3c2c1` gave TGFb SMAD3 inh 7%, HepG2 viability 2%, ATXN2 expr inh -1% and S2 tox inactive.
Screening COc1cc(NC(=O)CC(C)n2nc(C)cc2C)cc(OC)c1 (configuration not stated) returned TGFb SMAD3 inh -4%, HepG2 viability -9%, ATXN2 expr inh 1% and S2 tox inactive.
Cc1ccc(OCC(=O)N/N=C\c2ccc(C)o2)c([N+](=O)[O-])c1 was read as TGFb SMAD3 inh 27%, HepG2 viability 4%, RORgamma inh 8%, ATXN2 expr inh 7%, VP16 counter 8% and S2 tox inactive.
`O=C(O)c1ccc2c(c1)C(=O)N(CCc1ccc(O)cc1)C2=O` gave RORgamma inh -3% and VP16 counter 3%.
For CC(C)=CCOc1ccc([C@@H]2COc3c(ccc4c3C=CC(C)(C)O4)C2)c(O)c1 the results were TGFb SMAD3 inh 13µM*, HepG2 viability 14µM*, ATXN2 expr inh inconclusive and S2 tox 25µM*.
`Cc1ccc(C(=O)N/N=C2\CCSC2)cc1[N+](=O)[O-]` gave TGFb SMAD3 inh inconclusive, HepG2 viability 1%, RORgamma inh 10µM*, ATXN2 expr inh 5%, VP16 counter inconclusive and S2 tox inconclusive.
For O=C(Cn1ccc(=O)[nH]c1=O)Nc1nccs1 the results were TGFb SMAD3 inh 13%, HepG2 viability 15% and S2 tox inactive.
`Cc1ccc(-c2cn3c(n2)sc2cc(C(=O)NCCCN4CCCCC4)ccc23)cc1` gave TGFb SMAD3 inh -88% and HepG2 viability 10µM*.
`CC(C)CSc1nnc(CNC(=O)c2ccccn2)n1C` gave S2 tox inactive.
`Cc1ncc2c(c1CNC(=O)c1cncs1)CCN(C(=O)c1ccc(-c3ccccc3)cc1)C2` gave S2 tox inactive.
